Measured values published in ChEMBL document CHEMBL1201862, “PubChem BioAssay data set” (2004).
Only a part of the results of these assays is listed, not drawn at random.

The compounds below were run against Acyl-homoserine lactone acylase PvdQ (Pseudomonas aeruginosa (strain LESB58)) (UniProt Q9I194) (assay: Pseudomonas aeruginosa growth inhibition with EDDHA – absorbance, plate reader, cherry-picks, dose response (AID 602389)).
Type: functional

| SMILES | AbsAC35 |
| --- | --- |
| C#CCSc1ncc(-c2ccccc2)cn1 | 214 µM (active) |
| N#CN(Cc1ccccc1)Cc1ccccc1 | 477 µM (active) |
| N#Cc1cc(-c2ccccc2)cnc1Cl | 74.1 µM (active) |
| COc1ccc(C2=C(C=O)Cc3ccccc3O2)cc1 | 210 µM (active) |
| C=CCOC(=O)c1ccc(-n2cnc(C)n2)nc1 | 89.1 µM (active) |
